Results: ChEMBL document CHEMBL1961873, “Compounds: GSK PKIS; Assays: Nanosyn kinase panel” (2012)

Experiments:
[1] = target: High affinity nerve growth factor receptor (Homo sapiens) (UniProt P04629); conditions: at 1 µM;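 note: each value is the mean percent inhibition of TRKA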
[2] = target: BDNF/NT-3 growth factors receptor (Homo sapiens) (UniProt Q16620); conditions: at 0.1 µM
[3] = target: BDNF/NT-3 growth factors receptor (Homo sapiens) (UniProt Q16620); conditions: at 1 µM
[4] = target: NT-3 growth factor receptor (Homo sapiens) (UniProt Q16288); conditions: at 0.1 µM
[5] = target: NT-3 growth factor receptor (Homo sapiens) (UniProt Q16288); conditions: at 1 µM
[6] = target: T1, Tyrosine-protein kinase TXK (Homo sapiens) (UniProt P42681); conditions: at 0.1 µM
T1 sequence (whole entry): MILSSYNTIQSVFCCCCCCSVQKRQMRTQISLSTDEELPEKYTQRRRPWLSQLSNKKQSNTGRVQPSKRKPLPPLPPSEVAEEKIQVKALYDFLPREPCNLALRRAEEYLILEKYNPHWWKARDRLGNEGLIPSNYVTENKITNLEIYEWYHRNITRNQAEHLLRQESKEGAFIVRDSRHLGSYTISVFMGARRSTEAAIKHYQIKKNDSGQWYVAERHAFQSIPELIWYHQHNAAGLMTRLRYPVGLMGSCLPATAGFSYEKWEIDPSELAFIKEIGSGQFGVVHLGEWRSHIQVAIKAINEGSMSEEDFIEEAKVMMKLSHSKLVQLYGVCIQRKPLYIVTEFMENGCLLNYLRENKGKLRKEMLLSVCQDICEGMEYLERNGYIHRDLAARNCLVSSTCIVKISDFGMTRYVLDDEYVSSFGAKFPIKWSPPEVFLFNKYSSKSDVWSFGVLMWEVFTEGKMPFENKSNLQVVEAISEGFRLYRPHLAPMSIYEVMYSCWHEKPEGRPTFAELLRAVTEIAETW

[7] = target: T1, Tyrosine-protein kinase TXK (Homo sapiens); conditions: at 1 µM
[8] = target: Non-receptor tyrosine-protein kinase TYK2 (Homo sapiens) (UniProt P29597); conditions: at 0.1 µM;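 note: each value is a mean of the inhibition readings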
[9] = target: T2, Dual specificity protein kinase TTK (Homo sapiens) (UniProt P33981); conditions: at 1 µM;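 note: reported figures are mean TTK inhibition at 1 µM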
T2 sequence (whole entry): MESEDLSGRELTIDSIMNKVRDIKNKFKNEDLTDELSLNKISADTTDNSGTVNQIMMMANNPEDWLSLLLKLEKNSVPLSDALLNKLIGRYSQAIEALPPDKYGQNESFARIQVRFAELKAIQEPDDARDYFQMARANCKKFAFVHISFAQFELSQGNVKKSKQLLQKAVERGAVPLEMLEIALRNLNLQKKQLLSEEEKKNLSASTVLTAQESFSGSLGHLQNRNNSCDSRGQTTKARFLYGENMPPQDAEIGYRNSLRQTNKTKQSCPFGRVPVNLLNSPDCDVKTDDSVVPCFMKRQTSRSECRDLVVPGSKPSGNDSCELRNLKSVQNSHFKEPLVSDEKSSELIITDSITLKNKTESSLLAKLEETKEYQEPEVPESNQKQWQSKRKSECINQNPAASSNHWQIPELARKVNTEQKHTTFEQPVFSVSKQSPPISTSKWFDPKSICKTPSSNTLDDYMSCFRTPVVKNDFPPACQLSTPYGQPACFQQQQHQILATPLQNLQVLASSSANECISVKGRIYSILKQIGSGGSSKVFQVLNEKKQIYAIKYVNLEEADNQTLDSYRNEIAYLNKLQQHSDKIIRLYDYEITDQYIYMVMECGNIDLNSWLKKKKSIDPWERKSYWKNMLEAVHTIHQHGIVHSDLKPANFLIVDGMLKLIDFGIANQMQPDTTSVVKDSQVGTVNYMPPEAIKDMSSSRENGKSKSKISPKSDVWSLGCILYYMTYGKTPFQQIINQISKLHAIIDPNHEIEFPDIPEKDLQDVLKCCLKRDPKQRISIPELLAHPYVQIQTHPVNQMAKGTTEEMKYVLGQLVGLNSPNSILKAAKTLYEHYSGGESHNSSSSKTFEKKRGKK

[10] = target: T3, Aurora kinase A (Homo sapiens) (UniProt O14965); conditions: at 0.1 µM
T3 sequence (whole entry): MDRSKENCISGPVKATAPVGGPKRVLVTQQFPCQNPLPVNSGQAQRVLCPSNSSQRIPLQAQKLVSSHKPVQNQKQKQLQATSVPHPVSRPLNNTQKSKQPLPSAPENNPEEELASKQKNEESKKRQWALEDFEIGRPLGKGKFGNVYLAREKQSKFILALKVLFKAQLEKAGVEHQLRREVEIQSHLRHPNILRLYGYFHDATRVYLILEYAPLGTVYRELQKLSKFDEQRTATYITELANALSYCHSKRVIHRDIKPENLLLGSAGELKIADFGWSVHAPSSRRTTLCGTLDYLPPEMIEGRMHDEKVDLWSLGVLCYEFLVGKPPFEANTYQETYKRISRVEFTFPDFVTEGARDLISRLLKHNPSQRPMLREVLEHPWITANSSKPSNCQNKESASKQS

[11] = target: T3, Aurora kinase A (Homo sapiens); conditions: at 1 µM
[12] = target: Aurora kinase B (Homo sapiens) (UniProt Q96GD4); conditions: at 0.1 µM
[13] = target: Aurora kinase B (Homo sapiens) (UniProt Q96GD4); conditions: at 1 µM
[14] = target: T4, Aurora kinase C (Homo sapiens) (UniProt Q9UQB9); conditions: at 0.1 µM
T4 sequence (whole entry): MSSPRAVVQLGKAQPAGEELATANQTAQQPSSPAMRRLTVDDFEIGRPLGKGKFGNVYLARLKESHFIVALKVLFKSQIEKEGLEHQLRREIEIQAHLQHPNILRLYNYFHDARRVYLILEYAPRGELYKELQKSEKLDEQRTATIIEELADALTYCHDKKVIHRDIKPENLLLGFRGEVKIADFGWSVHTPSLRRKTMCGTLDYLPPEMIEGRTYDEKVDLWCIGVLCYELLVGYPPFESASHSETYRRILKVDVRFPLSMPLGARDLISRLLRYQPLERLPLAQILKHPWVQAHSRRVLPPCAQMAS

[15] = target: T4, Aurora kinase C (Homo sapiens); conditions: at 1 µM
[16] = target: Serine/threonine-protein kinase 10 (Homo sapiens) (UniProt O94804); conditions: at 0.1 µM
[17] = target: Serine/threonine-protein kinase 10 (Homo sapiens) (UniProt O94804); conditions: at 1 µM
[18] = target: T5, Mitogen-activated protein kinase kinase kinase kinase 2 (Homo sapiens) (UniProt Q12851); conditions: at 0.1 µM
T5 sequence (whole entry): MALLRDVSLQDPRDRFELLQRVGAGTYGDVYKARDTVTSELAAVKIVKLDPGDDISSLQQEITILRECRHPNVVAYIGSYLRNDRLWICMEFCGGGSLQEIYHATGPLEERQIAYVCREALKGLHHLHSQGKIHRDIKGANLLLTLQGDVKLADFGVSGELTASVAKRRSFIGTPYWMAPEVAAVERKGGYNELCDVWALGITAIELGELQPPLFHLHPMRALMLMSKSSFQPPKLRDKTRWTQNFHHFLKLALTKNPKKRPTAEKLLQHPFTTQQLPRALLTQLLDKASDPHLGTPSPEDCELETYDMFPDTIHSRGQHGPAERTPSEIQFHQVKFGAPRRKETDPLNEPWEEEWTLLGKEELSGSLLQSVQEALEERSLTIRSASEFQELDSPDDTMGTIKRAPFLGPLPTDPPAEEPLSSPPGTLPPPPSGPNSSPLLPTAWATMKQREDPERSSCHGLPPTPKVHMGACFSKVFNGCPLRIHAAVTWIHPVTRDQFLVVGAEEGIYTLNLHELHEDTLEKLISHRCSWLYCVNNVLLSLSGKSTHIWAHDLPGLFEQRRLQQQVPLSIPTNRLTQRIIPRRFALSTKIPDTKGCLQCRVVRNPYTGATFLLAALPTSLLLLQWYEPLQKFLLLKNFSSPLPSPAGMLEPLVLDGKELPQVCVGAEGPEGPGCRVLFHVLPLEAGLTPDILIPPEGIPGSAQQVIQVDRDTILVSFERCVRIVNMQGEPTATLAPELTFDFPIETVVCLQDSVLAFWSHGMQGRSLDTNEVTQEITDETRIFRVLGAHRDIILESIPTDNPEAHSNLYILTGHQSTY

[19] = target: T5, Mitogen-activated protein kinase kinase kinase kinase 2 (Homo sapiens); conditions: at 1 µM
[20] = target: Mitogen-activated protein kinase kinase kinase kinase 4 (Homo sapiens) (UniProt O95819); conditions: at 0.1 µM
Chain of Mitogen-activated protein kinase kinase kinase kinase 4 (Homo sapiens) (O95819 2-1239 limits assumed): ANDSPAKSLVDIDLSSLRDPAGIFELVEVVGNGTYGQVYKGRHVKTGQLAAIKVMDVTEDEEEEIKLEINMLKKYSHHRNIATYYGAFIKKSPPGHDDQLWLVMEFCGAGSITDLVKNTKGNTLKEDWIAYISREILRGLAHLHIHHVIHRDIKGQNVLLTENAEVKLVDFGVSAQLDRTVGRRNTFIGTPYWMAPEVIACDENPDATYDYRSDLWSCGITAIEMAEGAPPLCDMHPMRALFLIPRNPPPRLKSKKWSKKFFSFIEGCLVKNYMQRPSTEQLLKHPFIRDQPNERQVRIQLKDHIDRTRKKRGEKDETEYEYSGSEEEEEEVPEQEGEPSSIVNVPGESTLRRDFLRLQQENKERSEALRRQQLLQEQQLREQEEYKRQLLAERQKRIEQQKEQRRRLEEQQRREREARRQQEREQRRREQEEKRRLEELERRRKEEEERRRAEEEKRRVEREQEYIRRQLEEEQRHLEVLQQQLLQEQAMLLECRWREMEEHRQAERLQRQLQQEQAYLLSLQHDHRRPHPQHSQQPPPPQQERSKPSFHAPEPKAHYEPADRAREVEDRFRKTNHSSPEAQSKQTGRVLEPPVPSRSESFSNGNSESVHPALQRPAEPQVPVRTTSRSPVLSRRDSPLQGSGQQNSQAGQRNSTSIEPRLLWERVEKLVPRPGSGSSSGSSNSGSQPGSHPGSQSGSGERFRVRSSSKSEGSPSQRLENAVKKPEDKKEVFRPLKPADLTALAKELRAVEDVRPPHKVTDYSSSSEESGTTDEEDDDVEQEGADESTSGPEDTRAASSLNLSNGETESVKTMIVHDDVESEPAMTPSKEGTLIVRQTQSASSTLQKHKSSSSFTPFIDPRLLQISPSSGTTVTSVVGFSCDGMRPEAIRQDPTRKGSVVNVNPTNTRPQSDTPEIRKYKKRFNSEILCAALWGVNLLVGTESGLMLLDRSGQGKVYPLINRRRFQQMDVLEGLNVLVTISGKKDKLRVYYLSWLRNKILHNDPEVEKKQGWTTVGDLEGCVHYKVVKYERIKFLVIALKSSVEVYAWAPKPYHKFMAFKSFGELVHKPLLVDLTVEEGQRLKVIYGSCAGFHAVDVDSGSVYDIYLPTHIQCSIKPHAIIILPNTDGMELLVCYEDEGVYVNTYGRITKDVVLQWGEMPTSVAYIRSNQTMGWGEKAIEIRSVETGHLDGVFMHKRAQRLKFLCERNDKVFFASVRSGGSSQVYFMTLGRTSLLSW

Chain of BDNF/NT-3 growth factors receptor (Homo sapiens) (Q16620 32-822 limits assumed): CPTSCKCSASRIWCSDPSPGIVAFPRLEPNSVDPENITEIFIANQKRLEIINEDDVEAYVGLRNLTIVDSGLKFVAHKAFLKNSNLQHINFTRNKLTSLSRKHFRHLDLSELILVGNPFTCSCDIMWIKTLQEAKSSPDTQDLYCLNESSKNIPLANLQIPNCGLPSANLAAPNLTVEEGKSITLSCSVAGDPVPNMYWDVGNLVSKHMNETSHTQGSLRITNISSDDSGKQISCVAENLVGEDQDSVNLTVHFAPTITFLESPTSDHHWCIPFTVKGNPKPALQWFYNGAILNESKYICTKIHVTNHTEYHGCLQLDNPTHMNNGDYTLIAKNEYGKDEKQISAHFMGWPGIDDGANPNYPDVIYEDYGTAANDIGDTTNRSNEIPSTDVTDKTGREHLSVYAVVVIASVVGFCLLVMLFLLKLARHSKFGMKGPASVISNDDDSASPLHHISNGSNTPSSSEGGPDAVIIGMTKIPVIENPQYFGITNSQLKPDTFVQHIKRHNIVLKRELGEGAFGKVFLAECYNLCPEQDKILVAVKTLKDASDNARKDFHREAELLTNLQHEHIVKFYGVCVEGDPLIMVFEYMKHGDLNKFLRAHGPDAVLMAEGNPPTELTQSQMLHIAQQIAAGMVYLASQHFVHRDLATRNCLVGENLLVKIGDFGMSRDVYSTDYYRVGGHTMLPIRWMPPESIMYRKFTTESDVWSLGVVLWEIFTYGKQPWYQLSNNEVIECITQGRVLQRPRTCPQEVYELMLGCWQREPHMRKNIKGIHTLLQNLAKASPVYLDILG
Chain of Aurora kinase B (Homo sapiens) (Q96GD4 whole entry): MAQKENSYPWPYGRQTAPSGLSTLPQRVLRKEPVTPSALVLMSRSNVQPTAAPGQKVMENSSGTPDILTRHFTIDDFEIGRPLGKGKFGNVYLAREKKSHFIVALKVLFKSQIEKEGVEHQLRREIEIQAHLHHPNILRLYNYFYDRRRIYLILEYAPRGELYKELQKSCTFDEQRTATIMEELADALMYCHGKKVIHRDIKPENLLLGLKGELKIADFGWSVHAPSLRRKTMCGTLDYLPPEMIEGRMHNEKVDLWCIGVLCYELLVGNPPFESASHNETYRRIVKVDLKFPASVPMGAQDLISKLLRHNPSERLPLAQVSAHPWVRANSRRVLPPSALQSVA
Chain of Non-receptor tyrosine-protein kinase TYK2 (Homo sapiens) (P29597 whole entry): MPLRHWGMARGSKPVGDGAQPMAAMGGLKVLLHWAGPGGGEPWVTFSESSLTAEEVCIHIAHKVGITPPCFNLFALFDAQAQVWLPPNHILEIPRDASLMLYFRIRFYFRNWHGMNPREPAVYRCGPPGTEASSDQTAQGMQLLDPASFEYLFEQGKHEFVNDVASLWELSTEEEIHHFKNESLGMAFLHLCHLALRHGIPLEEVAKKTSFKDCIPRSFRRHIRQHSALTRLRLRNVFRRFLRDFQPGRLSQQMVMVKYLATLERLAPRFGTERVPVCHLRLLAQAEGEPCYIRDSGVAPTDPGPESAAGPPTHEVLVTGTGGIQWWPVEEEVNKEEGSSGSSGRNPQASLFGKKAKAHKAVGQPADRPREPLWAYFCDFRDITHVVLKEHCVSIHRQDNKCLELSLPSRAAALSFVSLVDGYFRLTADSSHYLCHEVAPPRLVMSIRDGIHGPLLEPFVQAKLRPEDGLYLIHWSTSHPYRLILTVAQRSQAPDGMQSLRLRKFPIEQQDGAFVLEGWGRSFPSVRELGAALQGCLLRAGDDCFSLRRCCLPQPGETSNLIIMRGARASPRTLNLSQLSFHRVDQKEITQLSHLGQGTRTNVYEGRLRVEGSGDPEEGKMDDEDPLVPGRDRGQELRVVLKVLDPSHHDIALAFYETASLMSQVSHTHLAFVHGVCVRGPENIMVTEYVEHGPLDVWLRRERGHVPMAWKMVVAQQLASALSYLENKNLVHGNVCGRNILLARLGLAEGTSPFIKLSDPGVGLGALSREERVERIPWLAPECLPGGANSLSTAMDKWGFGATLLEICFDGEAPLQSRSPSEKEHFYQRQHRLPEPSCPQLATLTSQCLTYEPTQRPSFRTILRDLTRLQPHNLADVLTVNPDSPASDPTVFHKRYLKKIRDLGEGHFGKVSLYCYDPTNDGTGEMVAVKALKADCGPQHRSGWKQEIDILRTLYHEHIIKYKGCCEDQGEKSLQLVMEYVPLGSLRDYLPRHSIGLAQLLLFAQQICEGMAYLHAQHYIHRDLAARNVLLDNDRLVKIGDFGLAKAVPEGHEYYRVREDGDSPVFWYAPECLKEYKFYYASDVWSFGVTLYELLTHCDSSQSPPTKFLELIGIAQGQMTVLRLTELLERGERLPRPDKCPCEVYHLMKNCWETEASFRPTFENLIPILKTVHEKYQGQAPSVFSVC
Chain of High affinity nerve growth factor receptor (Homo sapiens) (P04629 33-796 limits assumed): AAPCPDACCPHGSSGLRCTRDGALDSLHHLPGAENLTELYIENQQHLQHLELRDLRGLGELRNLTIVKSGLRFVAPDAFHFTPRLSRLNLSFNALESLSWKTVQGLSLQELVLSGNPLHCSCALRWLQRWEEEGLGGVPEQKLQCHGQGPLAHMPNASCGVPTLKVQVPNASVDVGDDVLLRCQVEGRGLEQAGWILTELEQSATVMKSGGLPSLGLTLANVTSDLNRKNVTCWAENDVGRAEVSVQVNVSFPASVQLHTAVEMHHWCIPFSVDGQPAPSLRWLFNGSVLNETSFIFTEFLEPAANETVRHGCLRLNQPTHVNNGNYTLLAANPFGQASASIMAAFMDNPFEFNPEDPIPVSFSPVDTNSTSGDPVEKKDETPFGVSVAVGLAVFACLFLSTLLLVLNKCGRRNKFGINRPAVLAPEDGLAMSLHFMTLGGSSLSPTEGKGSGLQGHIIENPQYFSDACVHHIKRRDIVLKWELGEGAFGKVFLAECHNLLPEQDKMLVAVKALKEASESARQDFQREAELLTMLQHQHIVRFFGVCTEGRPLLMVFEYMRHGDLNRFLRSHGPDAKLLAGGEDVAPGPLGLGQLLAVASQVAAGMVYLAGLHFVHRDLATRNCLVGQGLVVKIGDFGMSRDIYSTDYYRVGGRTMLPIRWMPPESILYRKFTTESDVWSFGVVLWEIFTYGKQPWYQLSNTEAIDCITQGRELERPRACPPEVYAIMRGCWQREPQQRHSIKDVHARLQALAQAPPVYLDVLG

Row | SMILES | inhibition [1] | inhibition [2] | inhibition [3] | inhibition [4] | inhibition [5] | inhibition [6] | inhibition [7] | inhibition [8] | inhibition [9] | inhibition [10] | inhibition [11] | inhibition [12] | inhibition [13] | inhibition [14] | inhibition [15] | inhibition [16] | inhibition [17] | inhibition [18] | inhibition [19] | inhibition [20]
1 | CS(=O)(=O)CCNCc1coc(-c2ccc3ncnc(Nc4ccc(OCc5ccccc5)cc4)c3c2)c1 | 4.8% | 2% | 4.13% | 2.96% | 4.88% | 4.16% | 3.86% | 1.95% | 2.54% | 2.4% | 4.78% | 1.47% | 9.78% | 1.46% | 8.58% | 8.03% | 6.21% | 0.9% | 3.83% | 3.41%
2 | COc1ccc(CNC(=O)c2ccc(-c3cc(-c4nnc(C)o4)ccc3C)cc2)cc1 | -1.3% | 1.54% | 4.36% | 2.79% | 5.45% | 3.95% | 3.7% | 0.15% | 6.7% | -0.94% | 4.73% | 5.79% | 6.54% | 2.85% | -5.63% | 13.2% | 20.7% | 4% | 6.93% | 3.14%
3 | [O-][S+]1CCN(Cc2ccc(-c3ccc4ncnc(Nc5ccc(OCc6cccc(F)c6)c(Cl)c5)c4c3)o2)CC1 | 3.26% | 3.51% | 2.84% | 2.99% | 3.32% | -0.35% | 5.13% | -1.86% | 13.9% | 4.7% | 4.74% | 4.97% | 9.46% | 0.94% | 6.06% | 9.61% | 15.9% | 1.81% | 5.19% | 7.46%
4 | CNC(=O)c1cncc(/C=C/c2ccccc2Cl)c1 | -0.75% | -1.43% | 2.71% | -1.83% | 3.94% | 4.15% | 16% | 2.63% | 5.89% | 1.14% | 12% | 2.57% | 7.3% | 5.27% | -3.84% | 3.92% | 8.22% | 1.8% | 2.04% | 2.52%
5 | CC(C)(CO)CNC(=O)c1ccc2c(c1)/C(=N/Nc1ccc(S(N)(=O)=O)cc1)C(=O)N2 | 15.6% | 3.35% | 31.2% | 6.89% | 41.5% | -0.15% | 3.21% | -1.38% | 79.2% | 11.9% | 56.2% | 0.26% | 21% | 3.09% | 43% | -1.79% | 4.55% | 0.92% | 3.15% | 0.68%
6 | CS(=O)(=O)CCNCc1ccc(-c2ccc3ncnc(Nc4ccc(OCc5ccccc5)c(C(F)(F)F)c4)c3c2)o1 | -0.59% | 2.63% | 2.63% | 2.74% | 1.42% | -2.21% | 4.38% | -7.44% | 9.83% | 2.91% | 2.77% | 1.73% | 3.4% | -0.38% | 2.61% | 5.07% | 8.24% | 0.85% | 1.46% | 2.98%
7 | Nc1nc(-c2ccc(F)cc2)c(-c2ccc3ncccc3n2)s1 | 4.77% | 4.19% | 3.45% | 3.72% | 5.31% | 3.19% | 6% | -2.9% | 7.77% | 4.14% | 10.6% | 6.06% | 7.91% | 2.74% | -0.03% | 5.75% | 10.1% | 2.4% | 3.82% | 17.7%
8 | CC(C)COC(=O)c1ccc2c(c1)/C(=C/Nc1ccc(S(N)(=O)=O)cc1)C(=O)N2 | 30.4% | 6.02% | 40.2% | 8.8% | 48.5% | 1.73% | 4.75% | 3.35% | 70.1% | 3.84% | 61% | 6.97% | 48% | 4.05% | 82.9% | -1.08% | 12.6% | 2.95% | 14.3% | 14.5%
9 | CCN(CC)S(=O)(=O)c1ccc(OC)c(Nc2ncc(-c3ccccc3)o2)c1 | 41.5% | 5.72% | 41.5% | 4.27% | 35.2% | 3.92% | 24.9% | -1.59% | 8.57% | 1.61% | 13.9% | 1.33% | 4.64% | 2.12% | -4.34% | 2.55% | 8.37% | 1.18% | 1.77% | 2.08%
10 | COc1cccc(-n2ncc3c(N/N=C/c4ccc(F)cc4)ncnc32)c1 | 4.65% | 3.34% | 4.5% | 3.31% | 6.74% | 4.3% | 8.25% | -4.95% | 10.9% | 2.1% | 18.5% | 4.02% | 12.9% | 2.64% | 3.29% | 6.75% | 10.9% | 0.43% | 0.63% | 5.23%
11 | CC(=O)NCc1cccc(C#Cc2cncnc2Nc2ccc(OCc3cccc(F)c3)c(Cl)c2)c1 | 1.37% | 0.64% | 2.98% | 0.24% | 4.11% | 2.29% | -2.24% | 0.84% | -8.1% | 1.59% | 5.66% | 1.99% | 6.3% | 1% | -2.37% | 0.67% | 8.18% | 0.67% | 3.21% | 2.6%
12 | CCn1c(-c2nonc2N)nc2c(C#CC(C)(C)O)nc(OC[C@H](N)c3ccccc3)cc21 | 3.54% | 1.58% | 2.5% | 1.64% | 6.42% | 7.32% | 3.73% | -2.11% | 11.2% | 2.4% | 2.98% | 3.29% | 5.24% | 1.89% | 2.08% | 7.07% | 28.8% | 3.33% | 16% | 4.79%
13 | CNC(=O)c1cccc(C#Cc2cncnc2Nc2ccc(OCc3cccc(F)c3)c(Cl)c2)c1 | 0.53% | 2.25% | 1.08% | 0.94% | 2.86% | 1.86% | 3.33% | -0.77% | 9.1% | 2.9% | 11.8% | -0.67% | 4.77% | 1.94% | -5.97% | 0% | 4.51% | -1.31% | 0.34% | -0.86%
